From PubChem BioAssay
KCNQ2 pot – KCNQ2 (rat) channel potentiation; O88943; CHO-K1 KCNQ2, FluxOR thallium flux fluorescence; stronger effect = higher value; B-score at 10 µM; hit rate 0.54% among 310,000; AID 2239;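 active = fluorescence ratio B-score at least 3 SD of library B-scores, with initial fluorescence B-score within 3 of them, cut at about 5.3 in these data; same plate scores as AID 2156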;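 also: B-score of peak minus minimum over baseline fluorescence ratio after K+ and Tl+ stimulus; positive B-score means potentiation of KCNQ2 with more thallium influx and brighter signal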
KCNQ2 inh – blocks the rat KCNQ2 potassium channel; O88943; CHO-K1 KCNQ2, FluxOR thallium flux, 20 min; stronger effect = lower value; hit rate 1.1% among 310,000; B-score at 10 µM;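 active = fluorescence ratio B-score at most minus 3 library SDs, with starting brightness B-score within 2 library SDs, cut at about -5.5 in these data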
KCNQ2 block conf – confirmation of rat KCNQ2 potassium channel inhibitors; activity change, negative = inhibition, % at 10 µM; hit rate 57% among 1,000; KCNQ2-expressing cells, thallium flux, inhibition; stronger effect = lower value; shares compounds with KCNQ2 inh;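 also: 0% = vehicle wells and values are ratio percent relative to vehicle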
KCNQ1 spec – selectivity of KCNQ2 inhibitors against human KCNQ1 | hit rate 15% among 1,000 | AID 493026 | KCNQ1-expressing cells, FluxOR thallium flux fluorescence; stronger effect = lower value | activity change, negative = inhibition, % at 10 µM | shares compounds with KCNQ2 inh;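 active = activity change at least 3 SD of negative controls below their mean in both duplicate wells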;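 also: CHO cells stably transfected with KCNQ1 and depolarized by potassium stimulus; peak minus minimum fluorescence over baseline after thallium addition; 0% = vehicle negative control and -100% = blank without thallium stimulus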
Target sequence (P51787 whole entry, looked up): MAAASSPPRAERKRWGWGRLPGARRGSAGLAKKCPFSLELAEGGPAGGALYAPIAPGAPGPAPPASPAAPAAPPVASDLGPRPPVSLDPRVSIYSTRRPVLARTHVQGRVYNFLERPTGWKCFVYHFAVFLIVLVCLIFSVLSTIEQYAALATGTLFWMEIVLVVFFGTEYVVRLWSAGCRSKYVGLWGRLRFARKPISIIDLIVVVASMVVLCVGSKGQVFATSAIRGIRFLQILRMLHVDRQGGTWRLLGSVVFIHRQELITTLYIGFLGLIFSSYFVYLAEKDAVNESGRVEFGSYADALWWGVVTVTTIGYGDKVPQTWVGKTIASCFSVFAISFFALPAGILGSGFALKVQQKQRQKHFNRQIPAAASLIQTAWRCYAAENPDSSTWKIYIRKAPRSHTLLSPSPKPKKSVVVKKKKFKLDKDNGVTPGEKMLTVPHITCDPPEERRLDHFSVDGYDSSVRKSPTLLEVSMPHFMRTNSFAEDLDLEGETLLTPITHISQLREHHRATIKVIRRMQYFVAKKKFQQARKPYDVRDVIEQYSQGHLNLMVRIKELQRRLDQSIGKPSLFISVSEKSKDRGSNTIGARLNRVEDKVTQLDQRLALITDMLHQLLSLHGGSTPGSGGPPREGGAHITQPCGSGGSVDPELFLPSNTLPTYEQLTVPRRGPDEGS
CHO parental ctr – counter-screen for KCNQ2 inhibitors: effect in parental CHO cells | shares compounds with KCNQ2 inh | thallium flux counter-screen; stronger effect = lower value | hit rate 14% among 1,000 | activity change, % at 10 µM;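 also: 0% = vehicle negative controls with stimulus buffer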
KCNQ2 patch conf – rat KCNQ2 inhibition confirmed by electrophysiology; shares compounds with KCNQ2 inh; KCNQ2-expressing cells, automated patch clamp current; calls only at 10 µM; hit rate 49% among 550
* hit, by the source's call. The list is not random: actives were taken first. Their share in the collection is about 1.6%. Unless noted, no rule for the calls is given here.

How did O=C(O)c1ccc(Nc2cc(Cl)c3nonc3c2[N+](=O)[O-])cc1 do in these assays?
KCNQ2 pot: 1.1; KCNQ2 inh: inactive

Results for CC(C)Nc1nnc(Sc2ccc(Cl)cc2[N+](=O)[O-])s1 ?
KCNQ2 pot: 1.1; KCNQ2 inh: inactive

Results for COc1ccc(CNC(=O)CN(Cc2ccc(Cl)cc2)S(=O)(=O)c2ccccc2)cc1 ?
KCNQ2 pot: -7.5; KCNQ2 inh: -7.5*; KCNQ2 block conf: -30%*; KCNQ1 spec: inactive; CHO parental ctr: inactive; KCNQ2 patch conf: inactive

Results for O=C(NNC(=O)c1ccccc1F)c1cccc(-n2cccc2)c1 ?
KCNQ2 pot: 1.4; KCNQ2 inh: inactive

Results for COc1ccc2c(c1)C(C)CC(C)(C)N2C(=O)Nc1ccccc1 (centres undefined) ?
KCNQ2 inh: inactive

How did O=C(Nc1ccccc1N1CCCCC1)c1cc(S(=O)(=O)N2CCOCC2)ccc1Cl do in these assays?
KCNQ2 pot: -9; KCNQ2 inh: -9*; KCNQ2 block conf: -28%*; KCNQ1 spec: inactive; CHO parental ctr: inactive; KCNQ2 patch conf: active

How did CC1Oc2ccccc2N(CC(=O)N(Cc2ccccc2)Cc2ccccn2)C1=O (centres undefined) do in these assays?
KCNQ2 pot: -7.2; KCNQ2 inh: -7.2*; KCNQ2 block conf: -16%*; KCNQ1 spec: inactive; CHO parental ctr: inactive; KCNQ2 patch conf: active

How did O=C(CCc1ccc(S(=O)(=O)N2CCOCC2)cc1)Nc1nc(COc2ccccc2)cs1 do in these assays?
KCNQ2 pot: 0.27; KCNQ2 inh: inactive

How did Cc1ccc(C)c(N=C2CCCN2Cc2ccccc2)c1C#N do in these assays?
KCNQ2 pot: -7.3; KCNQ2 inh: -7.3*; KCNQ2 block conf: inactive; KCNQ1 spec: inactive; CHO parental ctr: inactive

Results for CCOC(=O)Cc1csc(NC(=O)C(NC(=O)C2CCC(C)CC2)C(C)C)n1 (centres undefined) ?
KCNQ2 pot: 1.2; KCNQ2 inh: inactive

Results for O=C(NC12CC3CC(CC(C3)C1)C2)c1ccccc1 ?
KCNQ2 inh: inactive

What do the screens show for `COc1cccc(OC)c1OCc1cc(C2C3CCCC=C3C(C#N)=C(N)C2(C#N)C#N)c(C)cc1C` (centres undefined)?
KCNQ2 pot: -11; KCNQ2 inh: -11*; KCNQ2 block conf: inactive; KCNQ1 spec: inactive; CHO parental ctr: inactive

Results for CCOC(=O)C1C(=O)C=C(c2ccc(C)cc2)CC1c1ccccc1 (centres undefined) ?
KCNQ2 pot: -7.2; KCNQ2 inh: -7.2*; KCNQ2 block conf: -26%*; KCNQ1 spec: inactive; CHO parental ctr: inactive; KCNQ2 patch conf: inactive

What do the screens show for `O=C(NCCCn1ccnc1)c1ccc(Br)s1`?
KCNQ2 inh: inactive

How did COC(=O)C1CCN(S(=O)(=O)CCNC(=O)c2ccc3c(c2)OCO3)CC1 do in these assays?
KCNQ2 pot: 1.8; KCNQ2 inh: inactive

Results for CCCOC(=O)C[N+](C)(C)CCOC1CC2CCC1(C)C2(C)C (centres undefined) ?
KCNQ2 inh: inactive

Results for Cc1cccnc1Nc1nc(-c2ccccn2)cs1 ?
KCNQ2 pot: 1.9; KCNQ2 inh: inactive

How did COc1ccc(C(=O)CC(Nc2ccc([N+](=O)[O-])cc2)c2ccc(Cl)cc2)cc1 (centres undefined) do in these assays?
KCNQ2 pot: -8.1; KCNQ2 inh: -8.1*; KCNQ2 block conf: inactive; KCNQ1 spec: inactive; CHO parental ctr: inactive

What do the screens show for `N#Cc1nc(COc2ccccc2)oc1N1CCC(Cc2ccccc2)CC1`?
KCNQ2 pot: -11; KCNQ2 inh: -11*; KCNQ2 block conf: -30%*; KCNQ1 spec: inactive; CHO parental ctr: inactive; KCNQ2 patch conf: inactive

What do the screens show for `COc1ccc(N2CCc3c(C)nc4c(OC)cccc4c32)cc1`?
KCNQ2 pot: 1.1; KCNQ2 inh: inactive

How did O=S(=O)(NC1=NCCC1)c1cccc(NS(=O)(=O)c2ccc(OC(F)(F)F)cc2)c1 do in these assays?
KCNQ2 pot: 0.93; KCNQ2 inh: inactive

Results for CCOC(=O)C1(P(=O)(c2ccc(Cl)cc2)c2ccc(Cl)cc2)CCC1 ?
KCNQ2 pot: -7.2; KCNQ2 inh: -7.2*; KCNQ2 block conf: -29%*; KCNQ1 spec: inactive; CHO parental ctr: inactive; KCNQ2 patch conf: active

How did CC(=O)N1CCN(C(=O)COC(=O)COc2ccc(C#N)cc2)CC1 do in these assays?
KCNQ2 inh: inactive

Results for CC(=O)N1CCC(C(=O)c2ccc(Cl)cc2)CC1 ?
KCNQ2 inh: inactive

What do the screens show for `CCC(=O)NC(=S)Nc1ccc(NC(=O)COc2ccc(Cl)c(C)c2)cc1`?
KCNQ2 pot: 0.07; KCNQ2 inh: inactive

Results for CCN1CCN(CCNC(=O)c2ccc(/C=C3/Sc4ccccc4N(Cc4ccccc4C)C3=O)cc2)CC1 ?
KCNQ2 pot: -13; KCNQ2 inh: -13*; KCNQ2 block conf: inactive; KCNQ1 spec: inactive; CHO parental ctr: inactive

What do the screens show for `O=C(CSc1nc(=O)n(CCCN2CCOCC2)c2c1CCCC2)Nc1cccc(Cl)c1`?
KCNQ2 inh: inactive

What do the screens show for `CCN(CC)S(=O)(=O)c1ccc(N2CCOCC2)c(NC(=O)COc2ccc(C#N)cc2)c1`?
KCNQ2 inh: inactive

Results for Cc1ccccc1NC(=O)c1c(-c2ccccc2)noc1C ?
KCNQ2 pot: -9.5; KCNQ2 inh: -9.5*; KCNQ2 block conf: inactive; KCNQ1 spec: inactive; CHO parental ctr: inactive

How did O=[N+]([O-])c1ccc(N2CCc3ccccc3C2)cc1 do in these assays?
KCNQ2 pot: -7.1; KCNQ2 inh: -7.1*; KCNQ2 block conf: inactive; KCNQ1 spec: inactive; CHO parental ctr: inactive

Results for COc1ccc(CCNc2cc(C)nc3c(-c4ccccc4)cnn23)cc1OC ?
KCNQ2 inh: inactive

Results for Cc1ccc2c(c1)N(CC(=O)NC1CCCC(C)C1C)C(=O)c1cccnc1O2 (centres undefined) ?
KCNQ2 inh: inactive

How did CN(Cc1c(C(=O)N(C)Cc2ccccc2)nc2ccccn12)CC1Cc2ccccc2O1 (centres undefined) do in these assays?
KCNQ2 inh: inactive

What do the screens show for `Cc1nnc(SCC(=O)Nc2cc(Cl)ccc2Cl)n1CC1CCCO1` (centres undefined)?
KCNQ2 pot: 0.57; KCNQ2 inh: inactive

Results for COc1ccc(Br)cc1-c1noc(-c2ccccc2)n1 ?
KCNQ2 inh: inactive

How did O=C(COC(=O)CC12CC3CC(CC(C3)C1)C2)Nc1cccnc1Cl do in these assays?
KCNQ2 pot: -7.3; KCNQ2 inh: -7.3*; KCNQ2 block conf: -38%*; KCNQ1 spec: inactive; CHO parental ctr: inactive; KCNQ2 patch conf: active

How did COc1ccc(C2(O)CN(c3ccccc3)C3=[N+]2CCS3)cc1OC (centres undefined) do in these assays?
KCNQ2 inh: inactive

Results for CCN(C(=O)CSc1nc2ccccc2o1)c1c(N)n(Cc2ccccc2)c(=O)[nH]c1=O ?
KCNQ2 pot: 0.04; KCNQ2 inh: inactive

Results for Cc1ccc(C(C)NC(=O)C2CCCO2)cc1C (centres undefined) ?
KCNQ2 pot: 0.75; KCNQ2 inh: inactive

How did Cc1ccnc2ccc(SC(F)(F)F)cc12 do in these assays?
KCNQ2 pot: 1.9; KCNQ2 inh: inactive
